HCV NS3h FP = HCV NS3 helicase inhibitors, primary screen, biochemical, fluorescence polarization, ChemBridge library; Hepatitis C virus NS3 helicase; NS3h Cy5-dT15 DNA binding; inhibition, % at 100 µM; 16,000 compounds, 1.6% hits; AID 687043, 2013;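 active = inhibition above the average over every tested compound plus 3 SD, cut at about 40% in these data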
Cy5 interf NS3h = Cy5 fluorescence quenchers or enhancers, artefact control for HCV NS3 helicase inhibitor project, biochemical, ChemBridge library, Cy5 readout | Cy5-dT15 DNA with NS3h, fluorescence interference; actives lie on both sides; signal over control mean, under 1 quenches | fluorescence interference ratio at 100 µM | 16,000 compounds, 6% hits;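 active = compound fluorescence over control fluorescence at most 0.8, a quencher, or at least a set upper limit, an enhancer; inactive = ratio between 0.8 and the set upper limit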
NS3h confirm = HCV NS3 helicase inhibitors, retest, confirmation, biochemical, fluorescence polarization, ChemBridge library; NS3h binding to Cy5-dT15 DNA; inhibition, % at 100 µM; shares compounds with HCV NS3h FP; 240 compounds, 20% hits;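 active = percent inhibition of 50% or more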
SSB-DNA FP CB = E. coli SSB-DNA binding inhibitors, counter-screen for HCV NS3 helicase inhibitor project, biochemical, fluorescence polarization, selected ChemBridge compounds; shares compounds with HCV NS3h FP; E. coli SSB binding Cy5-dT15; inhibition, % at 100 µM; 240 compounds, 40% hits; AID 720486, 2013;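 active = inhibition of at least 50%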;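 note: displacers lower Cy5 polarization so higher inhibition means more SSB displaced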
Target sequence (P0AGE0 whole entry, looked up): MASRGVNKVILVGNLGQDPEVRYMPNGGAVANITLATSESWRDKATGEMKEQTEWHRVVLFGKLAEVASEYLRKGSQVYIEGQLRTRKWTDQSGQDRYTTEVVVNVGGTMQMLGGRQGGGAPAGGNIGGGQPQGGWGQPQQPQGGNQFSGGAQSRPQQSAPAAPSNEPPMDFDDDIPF
Cy5 SSB fluor CB = Cy5 fluorescence interference with SSB-bound oligo, artefact control for HCV NS3 helicase inhibitor project, biochemical, E. coli SSB, selected ChemBridge compounds | shares compounds with HCV NS3h FP | Cy5-dT15/E. coli SSB fluorescence interference; actives lie on both sides | fluorescence interference ratio at 100 µM | 240 compounds, 8% hits | AID 720487, 2013;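 active = fluorescence interference ratio at or above 1.2, signal boosting, or at or below 0.8, signal quenching; inactive = ratio between 0.8 and 1.2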
Cy5 interf conf = Cy5-DNA-NS3h complex fluorescence interference, confirmation, artefact control for HCV NS3 helicase inhibitor project, biochemical, ChemBridge library; shares compounds with HCV NS3h FP; Cy5-dT15 DNA/NS3h fluorescence interference counterscreen; fluorescence interference ratio at 100 µM, hits read low; 240 compounds, 44% hits; AID 720489, 2013;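 active = fluorescence interference ratio at or below 0.8 quencher or at or above a set limitenhancer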
Each line names hits and unclear results; the compound was inactive in the other large screens (follow-up assays come after a bar, where shown). Most compounds without a hit are left out; they make up all but 7.6% or so of the library.

CC(C)(C)c1cc(C(C)(C)C)cc(S(=O)(=O)CCc2ccncc2)c1	none
C/C(=N/N=C(\C)c1cccs1)C1C(=O)c2ccccc2C1=O	none
COc1ccc(CCN=C(C)C2=C(O)COC2=O)cc1OC	none
O=C(O)c1ccc(Oc2ccc(NC(=O)C3CCCCC3)cc2)cc1C(=O)O	none
Nc1nnnn1/N=C\c1ccc(OCc2ccccc2)cc1	none
COC(=O)c1ccccc1NS(=O)(=O)c1ccc(NC(C)=O)cc1	none
Fc1ccc(Br)cc1C1Nc2cccc3cccc(c23)N1	none
O=C(Nc1cc([N+](=O)[O-])ccc1Cl)c1cc(-c2ccc(Cl)cc2)nc2ccccc12	none
O=C1NC(=O)C(=Cc2ccc(OCc3cccc4ccccc34)cc2)C(=O)N1	none
CCCCOc1ccc(C(=O)NCCOc2ccccc2Cl)cc1	none
O=C1NC(=O)N(c2ccc(Cl)cc2)C(=O)/C1=C/c1cc(Br)c(O)c([N+](=O)[O-])c1	none | NS3h confirm inactive | SSB-DNA FP CB 76 | Cy5 SSB fluor CB inactive | Cy5 interf conf inactive
CCc1ccc(C(=O)CC2(O)C(=O)Nc3ccccc32)cc1 (stereo not drawn)	none
O=C(Nc1cccc(C(F)(F)F)c1)C1CC(=O)N(c2ccccc2)C1 (stereo not drawn)	none
O=C(Nc1ccc(I)cc1Cl)c1cccc([N+](=O)[O-])c1	none
O=C1S/C(=C\c2ccc(Br)c([N+](=O)[O-])c2)C(=O)N1c1ccccc1	none
Fc1cccc(Cl)c1CSc1nnc(-c2ccc(Br)cc2)o1	none
O=C(CCCN1C(=O)/C(=C/c2cccs2)SC1=S)N1CCOCC1	none
O=C(O)CCn1c(O)c(C2=c3cc([N+](=O)[O-])ccc3=NC2=O)sc1=S	none | NS3h confirm inactive | SSB-DNA FP CB inactive | Cy5 SSB fluor CB inactive | Cy5 interf conf 0.774
COc1cc2c(cc1NC(=O)c1ccccc1OC)oc1ccccc12	none
Cc1ccc(OCCOc2ccc(Cl)cc2/C=C2/SC(=S)N(C)C2=O)cc1	HCV NS3h FP 46 | NS3h confirm inactive | SSB-DNA FP CB inactive | Cy5 SSB fluor CB inactive | Cy5 interf conf 0.8
COc1ccc2c(c1)C1C=CCC1C(C(=O)O)N2 (stereo not drawn)	HCV NS3h FP 84.4 | NS3h confirm 59.4 | SSB-DNA FP CB 108.5 | Cy5 SSB fluor CB 1.46 | Cy5 interf conf inactive
CCN(CC)c1ccc(/C=C2/C(=O)NC(=O)N(c3ccccc3)C2=O)cc1	HCV NS3h FP 86.3, Cy5 interf NS3h 3.17 | NS3h confirm inactive | SSB-DNA FP CB inactive | Cy5 SSB fluor CB 1.64 | Cy5 interf conf 1.78
COc1ccc(OC)c(N2C(=O)NC(=O)/C(=C/C=C/c3ccccc3)C2=O)c1	HCV NS3h FP 48.8 | NS3h confirm inactive | SSB-DNA FP CB inactive | Cy5 SSB fluor CB inactive | Cy5 interf conf inactive
Cc1cccc(N2C(=O)NC(=O)/C(=C\c3ccc(O)c(Cl)c3)C2=O)c1	HCV NS3h FP 65 | NS3h confirm inactive | SSB-DNA FP CB inactive | Cy5 SSB fluor CB inactive | Cy5 interf conf inactive
CCc1ccc(NC(=O)c2nn3c(c2Br)NC(c2ccccc2)CC3C(F)(F)F)cc1 (stereo not drawn)	none
Cc1c(C#N)c2nc3ccccc3n2c(=O)c1=Cc1sc2ccccc2c1O	none
O=C(O)CCCC(=O)Nc1ccccc1	none
Cc1c(C(=O)O)cccc1-n1c(C)ccc1C	HCV NS3h FP 97.0, Cy5 interf NS3h 1.43 | NS3h confirm 66.9 | SSB-DNA FP CB 106.1 | Cy5 SSB fluor CB inactive | Cy5 interf conf inactive
CCCCCCN1C(=O)C(O)=C(C(C)=O)C1c1ccccc1 (stereo not drawn)	none
COc1ccc2nc(NC(=O)COc3ccc(Cl)cc3)sc2c1	none
COCCCN1C(=O)C(=Cc2c(NCC3CCCO3)nc3ccccn3c2=O)SC1=S (stereo not drawn)	none
CCn1c(NC(=O)c2ccc(Cl)cc2)nc2ccccc21	none
CCCNC(=O)c1cc2nc(-c3ccc(OC)cc3)cc(C(F)(F)F)n2n1	none
COC(=O)C1=C(C)NC2=C(C(=O)c3ccccc32)C1c1ccc(-c2ccc(Cl)cc2)o1 (stereo not drawn)	none
